Screens deposited in PubChem by Sanford-Burnham Center for Chemical Genomics.
TIM10 inh: growth inhibitors of isogenic TIM10 control yeast, primary screen, counter-screen for tim10-1 yeast inhibitor project, luminescence, uHTS; S. cerevisiae TIM10 strain growth, BacTiter-Glo luminescence, 24 h; inhibition, % at 10 µM; 1.4% of 330,000 active; AID 463195, 2010;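 active = inhibition of 40% or more at the single tested concentration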;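 note: wild-type TIM10 isogenic control strain grown at permissive 25 °C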
NALP1 yeast inh: NALP1 inflammasome inhibitors in reconstituted yeast, colorimetric, S. cerevisiae, triplicate retest; inhibition, % at 10 µM; 0.61% of 280,000 active; S. cerevisiae NALP1/ASC/caspase-1 growth, X-gal OD620, 72 h; in the data active = inhibition mostly above about 24%, no sharp cut-off; inactive = mostly below about 32%
tim23-1 inh: growth inhibitors of tim23-1 mutant yeast, primary screen, luminescence, uHTS | S. cerevisiae tim23-1 growth, BacTiter-Glo luminescence, 24 h | inhibition, % at 20 µM | 1.3% of 330,000 active | AID 463212, 2010;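 active = growth inhibition of the mutant yeast at or above 50%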;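 note: temperature-sensitive mutant grown at 25 °C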
NALP3 yeast inh: NALP3 inflammasome inhibitors in reconstituted yeast, primary screen, luminescence, uHTS; Yeast reconstituted NLRP3/ASC/caspase-1, beta-gal luminescence, 24 h; 0.39% of 330,000 active; inhibition, % at 10 µM;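 active = inhibition of 50% or more; inactive = inhibition below 50%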
tim10-1 inh: growth inhibitors of tim10-1 mutant yeast, primary screen, luminescence, uHTS | AID 463190, 2010 | inhibition, % at 20 µM | S. cerevisiae tim10-1 ts strain growth, BacTiter-Glo, 24 h | 2.2% of 330,000 active;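 active = inhibition of at least 40%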;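 note: mutant grown at 25 °C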
Large screens that a line does not name were inactive. In the library only some 4% were active in any assay of this set; here they are far more common.

Cc1ccc(C2N(c3ccc(F)cc3)C(=O)C3CCCN32)cc1 (centres undefined)	NALP1 yeast inh 44.4
Cc1cnn(C(=O)c2cc(-c3ccccn3)nc3ccc(Cl)cc23)c1	NALP1 yeast inh 41
CCCCCCCC(=O)Nc1cc(C(=O)NCCC)ccc1N1CCC2(CC1)CC(c1ccccc1)=NO2	none
Cc1csc(NC(=O)c2c(O)c3c(n(CC(C)C)c2=O)CCCC3)n1	NALP1 yeast inh 30.9
COc1ccc(C)cc1NS(=O)(=O)c1ccc2c(c1)CCN2C(C)=O	none
Cn1c(N2CCN(C(c3ccccc3)c3ccccc3)CC2)nc2c1c(=O)[nH]c(=O)n2C	none
COc1ccc(-c2cn3ccccc3n2)cc1OC	none
O=C1NC(c2ccc(Br)cc2)=N/C1=C/c1ccco1	none
CC(=O)Nc1ccc(C(=O)NCC2(N3CCCCC3)CCCCC2)cc1	none
CC(=O)c1ccsc1-c1c(C)cc2oc(=O)cc(-c3ccccc3)c2c1C	none (no result: NALP1 yeast inh, NALP3 yeast inh)
Nc1nc(-c2ccc3c(c2)OCCO3)cs1	none
N#Cc1cccc(S(=O)(=O)NCC(=O)OCC(=O)NCc2ccccc2)c1	none (no result: NALP1 yeast inh)
CN(C)CCNC(=O)c1c(NC(=O)c2ccccc2)sc2c1CCCC2	none
N#Cc1ccc(NC(=O)COC(=O)CCc2nc3ccccc3c(=O)[nH]2)cc1	none
CN1CCN(c2ccc(CNS(=O)(=O)Cc3ccc(Cl)cc3)cc2)CC1	NALP1 yeast inh 21.1
OCC1(Cc2ccc(Cl)cc2)CCN(Cc2ccccc2F)CC1	none
COC(=O)c1c(C)oc(C)c(C(=O)OC)c1=O	NALP1 yeast inh 21.7
COc1cc(C(=O)OCC(=O)N2CCNC2=O)cc(Cl)c1OC	none (no result: NALP1 yeast inh)
O=C(CC1NCCNC1=O)Nc1ccc([N+](=O)[O-])cc1 (centres undefined)	NALP1 yeast inh 32
COc1ccc(C(=O)C(/C=N/O)=N/Nc2ccc(F)cc2)cc1	NALP1 yeast inh 20
CC(Nc1ccccc1N1CCCCC1)C(=O)N1CCc2ccccc21 (centres undefined)	none
CCn1c(COc2ccccc2C)nnc1SCC(=O)OC	NALP1 yeast inh 22.3
Cc1ccc(/C=C/c2onc(C)c2S(=O)(=O)N2CCC(C(=O)N3CCCCC3)CC2)cc1	none
COc1cc2ccccc2cc1C(=O)N(CCN(C)C)c1nc2c(F)cc(F)cc2s1	none
CC(C)(C)C(=O)COC(=O)c1ccccc1O	NALP1 yeast inh 37.1
CC/C(=N\NS(=O)(=O)c1ccc(C)cc1)c1ccco1	none
COc1ccc(S(=O)(=O)NCC2CCCN(Cc3ccc(C)o3)C2)cc1 (centres undefined)	NALP1 yeast inh 33
COC(=O)c1cc(C(=O)N2CCc3ccccc32)cc([N+](=O)[O-])c1	none
Clc1ccccc1OCCCOc1cccc2cccnc12	none
CCN(CC)CCCN(Cc1cc2ccc(C)c(C)c2[nH]c1=O)C(=O)NC1CCCCC1	NALP1 yeast inh 23
CCOc1ccccc1N1CCN(S(=O)(=O)c2ccc(F)c(F)c2)CC1	NALP1 yeast inh 40.0
CCN(CC)C(CNC(=O)CSc1nnnn1-c1c(C)cccc1C)c1ccco1 (centres undefined)	none (no result: NALP1 yeast inh)
COc1cc(C(=O)N[C@H](C(=O)NC(C)C23CC4CC(CC(C4)C2)C3)C(C)C)cc(OC)c1OC (some centres undefined)	NALP1 yeast inh 40.7
O=C(CCN1CCN(Cc2ccccc2)CC1)NNC(=O)Nc1cccc([N+](=O)[O-])c1	NALP1 yeast inh 26
O=C(O)c1ccc(/C=N/NC(=O)c2ccc(F)cc2)cc1	none (no result: NALP1 yeast inh)
COc1ccc(N(C(C)=O)C2C=CS(=O)(=O)C2)c(OC)c1 (centres undefined)	NALP1 yeast inh 38.7
Cc1cccc(C(=O)NNC(=O)C2CC2)c1	NALP1 yeast inh 31
Cc1ccc2c(c1)-n1c(nc3ccccc3c1=O)C(CC(C)C)NC2=O (centres undefined)	none (no result: NALP1 yeast inh)
CCCN(CC(=O)Nc1ccccc1C)C(=O)c1ccc(OCc2c(C)noc2C)cc1	none (no result: NALP1 yeast inh)
O=C(Nc1ccnn1C1CCN(Cc2cccc(OCCO)c2)CC1)C1CC1	none
Cc1ccc(C(=O)N2CCN(Cc3ccccc3)CC2)o1	none
COc1cc(OC)c(/C=N/NC(=O)c2ccc(Cn3nc([N+](=O)[O-])cc3C)cc2)c(OC)c1	none
COc1ccc(C(=O)COC(=O)c2sc(C)nc2C)cc1F	none (no result: NALP1 yeast inh)
CCn1nnc2cc(C(=O)Nc3cc(OC)cc(OC)c3)ccc21	none (no result: NALP1 yeast inh)
O=C(/C=C/c1ccc([N+](=O)[O-])cc1)Nc1cccc(C(=O)Nc2ccccc2C(=O)O)c1	NALP1 yeast inh 28 (no result: TIM10 inh, tim23-1 inh, NALP3 yeast inh, tim10-1 inh)
CCCCCOc1ccc(Br)cc1CSC(=N)N	NALP1 yeast inh 52 (no result: TIM10 inh, tim23-1 inh, NALP3 yeast inh, tim10-1 inh)
CCC(=O)N1c2ccc(S(=O)(=O)N3CCN(C)CC3)cc2CC1C (centres undefined)	NALP1 yeast inh 33.6
COc1ccc(C(=O)Nc2nnc(-c3ccco3)s2)cc1	none
Cc1ccc(S(=O)(=O)CCC(=O)Nc2ccccc2C)cc1	none
COc1cccc(/C=C/C(=O)c2ccc[nH]2)c1	NALP1 yeast inh 41.6
Cc1cccc(N2C(=O)CC(Sc3nc(C)cc(C)n3)C2=O)c1 (centres undefined)	none
CN(C)Cc1c(O)ccc2c1O/C(=C\C=C\c1ccccc1)C2=O	NALP1 yeast inh 44
CCn1cc(C2=NOC(C(=O)Nc3cc(OC)c(Cl)cc3OC)C2)c(C)n1 (centres undefined)	NALP1 yeast inh 32.9
COc1ccc(CNC(=O)COc2ccc(S(=O)(=O)N3CCOCC3)cc2C)cc1	none
O=C(N/N=C/c1ccc(F)cc1)c1ccccc1	NALP1 yeast inh 32
CCc1[nH]nc(C(=O)N/N=C/c2ccncc2)c1C	none
CCCCNc1nc(-c2ccccc2)c(C(=O)OCC)cc1C#N	NALP1 yeast inh 44
CC(C)(C)NCC(=O)c1c[nH]c2ccccc12	NALP1 yeast inh 30
c1ccc2c(c1)nc(N1CCCCC1)c1ccccc12	NALP1 yeast inh 39
CC1CCN(c2nc(CN3CCCCC3)nc3scc(-c4ccccc4)c23)CC1	NALP1 yeast inh 50
COc1ccccc1CN1CCN(Cc2nc(-c3cccs3)no2)CC1	NALP1 yeast inh 22
Cc1ccccc1CCNC(=O)C1CCN(S(=O)(=O)c2ccc(-n3cnnn3)cc2)CC1	NALP1 yeast inh 31.3 (no result: TIM10 inh, tim23-1 inh, NALP3 yeast inh, tim10-1 inh)
Cc1cc(C)c(S(=O)(=O)N2CCC(C(=O)NCc3ccncc3)CC2)c(C)c1	none
O=c1ccc(-c2ccccc2)nn1Cc1ccc(F)cc1Cl	none
COc1ccc(C(=O)C2CCCN(Cc3c[nH]c4ccccc34)C2)c(OC)c1 (centres undefined)	NALP1 yeast inh 27.9
Cc1n[nH]c(=S)n1/N=C/c1ccccc1OCc1ccc(Cl)cc1	none
COc1ccc(-c2coc3cc(O)cc(O)c3c2=O)cc1OC	none (no result: NALP1 yeast inh)
CC(=O)CC(=O)Nc1ccc(Cl)cn1	none
